From the supplement of paper PMC10127200
Counter-ions that a name gives are not always drawn.

Legend:
Assay in all cases: Euclidean distance of Cell Painting phenotypic profile (signed KS, 77 features) to DMSO centroid (dimensionless distance); 5 or 10 uM (library dependent); higher = stronger phenotypic change vs DMSO (phenoactivity)
Details in all cases: 48 h
786-O = test system: 786-O
How it was run: (§1)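 Five cancer lines, together with a healthy fibroblast line, received library compounds for 48 h at a library-dependent 10 or 5 uM and 0.1% DMSO final. Harmony then derived 77 features from confocal 20X images (9 fields/well) of the stained cells, scoring each as a signed Kolmogorov-Smirnov statistic against same-plate vehicle wells. After plate-position correction, correlation weighting and replicate averaging at the top dose, phenoactivity was taken as each profile's Euclidean distance to the median vehicle profile.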

A549 = test system: A549
How it was run: as §1

DU145 = test system: DU145
How it was run: as §1

FB = test system: FB
How it was run: as §1

HEPG2 = test system: HEPG2
How it was run: as §1

OVCAR4 = test system: OVCAR4
How it was run: as §1

Row | SMILES | Euclidean distance (786-O) | Euclidean distance (A549) | Euclidean distance (DU145) | Euclidean distance (FB) | Euclidean distance (HEPG2) | Euclidean distance (OVCAR4)
1 | NCCc1c[nH]cn1 [Histamine] | 1.05 | 1.15 | 1.33 | 1.24 | 1.08 | 1.27
2 | COC(=O)C1=C(C)NC(C)=C(C(=O)OC(C)C)C1c1cccc2nonc12 (stereo unspecified) [Isradipine] | 1.36 | 1.33 | 1.21 | 1.42 | 1.56 | 1.1
3 | CCN(CC)Cc1ccc2cc(COC(=O)Nc3ccc(C(=O)NO)cc3)ccc2c1 [Givinostat (ITF2357)] | 2.68 | 3.9 | 2.88 | 3.63 | 4.2 | 3.32
4 | CC(C(=O)O)c1ccc(C(=O)c2ccccc2)s1 (stereo unspecified) [Tiaprofenic acid] | 1.13 | 0.629 | 0.684 | 0.967 | 0.859 | 0.857
5 | O=C(O)CCCCC(CCSCc1ccccc1)SCc1ccccc1 (stereo unspecified) | 0.848 | 0.928 | 1.09 | 0.687 | 0.938 | 0.821
6 | Cc1cc(Cn2cnc3c2CC(C(=O)O)N(C(=O)C(c2ccccc2)c2ccccc2)C3)ccc1N(C)C (stereo unspecified) | 0.67 | 1.03 | 1.03 | 1.08 | 0.529 | 0.828
7 | COc1ccc([C@H]2CNC(=O)C2)cc1OC1CCCC1 [S- (+)-Rolipram] | 1.12 | 1.46 | 1 | 0.792 | 1.24 | 1.49
8 | CN[C@@H]1[C@@H](O)[C@@H](O[C@@H]2[C@@H](O)[C@H](O[C@H]3O[C@H](CN)[C@@H](O)[C@H](O)[C@H]3O)[C@@H](N)C[C@H]2NC(=O)[C@@H](O)CN)OC[C@]1(C)O [Isepamicin Sulphate] | 1.12 | 0.946 | 0.819 | 1.14 | 0.94 | 1.65
9 | CC(C)N(C[C@H]1O[C@@H](n2cnc3c(N)ncnc32)[C@H](O)[C@@H]1O)[C@H]1C[C@@H](CCc2nc3cc(C(C)(C)C)ccc3[nH]2)C1 | 0.867 | 0.931 | 1.3 | 1.28 | 0.884 | 0.955
10 | CC(C)N(CC[C@H](c1ccccc1)c1cc(CO)ccc1O)C(C)C | 1.1 | 0.675 | 0.538 | 0.842 | 1.02 | 1.05
11 | CCS(=O)(=O)N1CC(CC#N)(n2cc(-c3ncnc4[nH]ccc34)cn2)C1 | 1.86 | 0.875 | 1.45 | 1.57 | 0.589 | 0.899
12 | CC(C(=O)O)c1cccc(Oc2ccccc2)c1 (stereo unspecified) [Fenoprofen calcium hydrate] | 1.27 | 0.707 | 0.898 | 0.869 | 0.486 | 1.2
13 | N[C@@H](Cc1cc(I)c(Oc2ccc(O)c(I)c2)c(I)c1)C(=O)O [Triiodothyronine] | 1.04 | 1.57 | 1.08 | 0.968 | 0.865 | 1.58
14 | O=C(O)C1=C(CSc2nnnn2CS(=O)(=O)O)CS[C@@H]2[C@H](NC(=O)[C@H](O)c3ccccc3)C(=O)N12 [Cefonicid sodium] | 0.931 | 0.892 | 0.858 | 1.26 | 0.665 | 1.46
15 | CCS(=O)(=O)N1CC(CC#N)(n2cc(-c3ncnc4[nH]ccc34)cn2)C1 [Baricitinib phosphate] | 1.75 | 0.985 | 1.99 | 1.55 | 0.776 | 0.981
16 | C[N+](C)(C)CC(=O)O [Betaine] | 1.1 | 0.84 | 0.542 | 0.947 | 1.41 | 0.81
17 | O=c1oc2cc(O)ccc2s1 [Tioxolone] | 1.49 | 0.671 | 0.857 | 0.922 | 2.64 | 1.29
18 | C[C@]12CCCN1CC1=NNC(=O)c3cc(F)cc4[nH]c2c1c34 [Pamiparib (BGB-290)] | 1.52 | 1.68 | 1.44 | 1.48 | 2.36 | 1.71
19 | CC[C@H]1OC(=O)[C@H](C)[C@@H](O[C@H]2C[C@@](C)(OC)[C@@H](O)[C@H](C)O2)[C@H](C)[C@@H](O[C@@H]2O[C@H](C)C[C@H](N(C)C)[C@H]2O)[C@](C)(O)C[C@@H](C)C(=O)[C@H](C)[C@@H](O)[C@]1(C)O [Erythromycin thiocyanate] | 1.01 | 1.44 | 0.991 | 1.53 | 0.812 | 1.95
20 | CC[C@@H](CO)NCCN[C@@H](CC)CO [Ethambutol 2HCl] | 1.58 | 0.663 | 1.06 | 0.73 | 0.465 | 1.38
21 | Cc1cnc(-c2cc(N3CCN(C(=O)CCS(C)(=O)=O)CC3)ncc2Cl)c(C)c1 | 0.761 | 1.09 | 1.04 | 1.23 | 0.662 | 1.03
22 | O=C(c1ccc(NS(=O)(=O)c2cccc3cccnc23)cc1)N1CCN(CC2CC2)CC1 [Mitapivat] | 1.26 | 0.913 | 1.1 | 1.04 | 1.09 | 1.47
23 | CCC(=O)NC[C@@H]1C[C@H]1c1cccc2c1CCO2 [Tasimelteon] | 1.21 | 1.04 | 0.924 | 1.26 | 0.397 | 1.28

Row | SMILES | Euclidean distance (786-O) | Euclidean distance (A549) | Euclidean distance (DU145) | Euclidean distance (FB) | Euclidean distance (HEPG2) | Euclidean distance (OVCAR4)
24 | CC(NCCc1ccc(O)cc1)C(O)c1ccc(O)cc1 (stereo unspecified) [Ritodrine HCl] | 1.08 | 0.752 | 0.998 | 1.01 | 0.393 | 0.728
25 | COc1ccc2cc(C(=O)O)ccc2c1 [6-Methoxy-2-naphthoic acid] | 0.861 | 0.63 | 0.683 | 1.15 | 0.634 | 1.19
26 | CC[C@]1(O)C[C@H]2CN(CCc3c([nH]c4ccccc34)[C@@](C(=O)OC)(c3cc4c(cc3OC)N(C=O)[C@H]3[C@@](O)(C(=O)OC)[C@H](OC(C)=O)[C@]5(CC)C=CCN6CC[C@]43[C@@H]65)C2)C1 [Vincristine] | 3.12 | 2.61 | 4.78 | 3.47 | 3.99 | 2.86
27 | C[C@]12CC[C@@H]3c4ccc(O)cc4CC[C@H]3[C@@H]1CC[C@@H]2OC(=O)CCC1CCCC1 [Estradiol Cypionate] | 1.29 | 1.56 | 1.4 | 1.23 | 0.84 | 1.34
28 | O=C(NCC(O)CO)c1c(I)c(C(=O)NCC(O)CO)c(I)c(N(CCO)C(=O)CO)c1I (stereo unspecified) [Ioversol] | 0.684 | 0.636 | 0.983 | 0.679 | 0.876 | 1.14
29 | COC(=O)c1ccccc1O [Methyl salicylate] | 0.625 | 0.514 | 0.585 | 0.713 | 0.768 | 0.636
30 | CCc1c2c(nc3ccc(O)cc13)-c1cc3c(c(=O)n1C2)COC(=O)[C@]3(O)CC | 4.4 | 4.38 | 3.48 | 4.61 | 3.55 | 3.46
31 | NCCCC[C@H](NC(=O)[C@@H](NC(=O)[C@H](Cc1c[nH]c2ccccc12)NC(=O)[C@H](CCCCN)NC(=O)[C@H](CCCCN)NC(=O)[C@H](Cc1c[nH]c2ccccc12)NC(=O)[C@H](Cc1c[nH]c2ccccc12)NC(=O)[C@H](CCCCN)NC(=O)[C@@H](N)CCCCN)C(c1ccccc1)c1ccccc1)C(N)=O | 4.67 | 1.24 | 1.35 | 1.8 | 1.2 | 2.23
32 | OB1OCc2cc(F)ccc21 [Tavaborole (AN-2690)] | 0.735 | 0.76 | 0.961 | 1.16 | 0.354 | 0.974
33 | CC(c1cc2ccccc2s1)N(O)C(N)=O (stereo unspecified) [Zileuton] | 1.8 | 0.949 | 0.621 | 1.2 | 1.12 | 1.11
34 | CSCCNc1nc(SCCC(F)(F)F)nc2c1ncn2[C@@H]1O[C@H](COP(=O)(O)OP(=O)(O)C(Cl)(Cl)P(=O)(O)O)[C@@H](O)[C@H]1O [Cangrelor Tetrasodium] | 1.09 | 1.07 | 0.563 | 1.25 | 0.767 | 0.58
35 | Cc1ccccc1C(C(=O)NC1CCCCC1)N(C(=O)Cn1ccnc1C)c1cccc(F)c1 (stereo unspecified) | 1.02 | 1.06 | 1.01 | 1.52 | 0.839 | 1.59
36 | C[C@@H]1O[C@@H]1P(=O)(O)O [Fosfomycin Disodium] | 1.44 | 0.52 | 0.647 | 0.793 | 0.716 | 0.92
37 | CC[C@H](NC(=O)[C@H](C)NC)C(=O)N1C[C@@H](O)C[C@H]1Cc1c(-c2[nH]c3cc(F)ccc3c2C[C@@H]2C[C@H](O)CN2C(=O)[C@H](CC)NC(=O)[C@H](C)NC)[nH]c2cc(F)ccc12 [Birinapant] | 1.15 | 1.08 | 2.69 | 1.06 | 2.95 | 1.97
38 | Cc1cccc(C)c1N(CC(=O)Nc1ccc(-c2ncon2)cc1)C(=O)C1CCS(=O)(=O)CC1 [Amenamevir] | 1.07 | 0.772 | 0.783 | 1.3 | 0.5 | 1.2
39 | C[N+](C)(C)CCOC(N)=O [Carbachol] | 1.07 | 1.19 | 0.687 | 1.16 | 0.696 | 1.56
40 | CCOC(=O)c1c(N)sc2c1CCN(Cc1ccccc1)C2 [Tinoridine hydrochloride] | 1.51 | 0.9 | 1.2 | 1.13 | 0.814 | 1.31
41 | Nc1nccc(Oc2ccc(NC(=O)c3c[nH]cc(-c4ccc(F)cc4)c3=O)cc2F)c1Cl | 1.57 | 1.17 | 1.56 | 1.94 | 1.17 | 1.62
42 | c1ccc(CN(CC2=NCCN2)c2ccccc2)cc1 [Antazoline HCl] | 1.19 | 0.647 | 0.893 | 1.02 | 0.685 | 1.02
43 | CC(C)(C)[C@H]1CC[C@H](CC2=C(O)C(=O)c3ccccc3C2=O)CC1 [Buparvaquone] | 1.16 | 1.1 | 1.17 | 0.844 | 0.483 | 1.44
44 | O=c1cc(-c2cccc3c2Sc2ccccc2S3)oc(N2CCOCC2)c1 | 0.999 | 0.525 | 0.839 | 1.33 | 1.72 | 1.14
45 | CCN1CCN(C(=O)N[C@@H](C(=O)N[C@@H]2C(=O)N3[C@@H]2SC(C)(C)[C@@H]3C(=O)O)c2ccccc2)C(=O)C1=O [Piperacillin Sodium] | 1.11 | 0.62 | 0.884 | 1.1 | 0.514 | 1.25
46 | Cc1c(-c2ccccc2)oc2c(C(=O)OCCN3CCCCC3)cccc2c1=O [Flavoxate HCl] | 0.908 | 2.27 | 1.73 | 2.91 | 0.927 | 1.61
